This passage reports binding signal results from publication PMC8384837, “Expanding the binding specificity for RNA recognition by a PUF domain”.

Common to all, as to assay: yeast three-hybrid, YBZ-1, SC-Leu-His + 0.5 mM 3-AT, 4 days
Conditions in all cases: tags: N-Gal4 AD-HA kept; label: inside an RPR1-promoter hybrid RNA with tandem MS2 sites; ssRNA

The target in one assay is PUM1 PUF domain R5-DRR (Homo sapiens, UniProt Q14671 828-1176, C1007D;Q1011R). The procedure, abridged:
(§1)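 Pumilio-1 PUF domain libraries, randomized (NNK) at the three base-contacting residues of each repeat, were co-expressed with matching RNA elements from a centromeric plasmid in strain YBZ-1 (LexA–MS2 coat fusion, HIS3 reporter). Transformants were plated on SC-Leu (input) and SC-Leu-His + 0.5 mM 3-AT (selection) for four days, and repeat regions were PCR-amplified and Illumina-sequenced. The interaction score is the log2 change in variant frequency from input to selection, with pseudocount 1 where absent.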

The next assay addresses PUM1 PUF domain R5-RGV (Homo sapiens, UniProt Q14671 828-1176, C1007R;R1008G;Q1011V). The procedure, abridged: as §1
A further assay addresses PUM1 PUF domain R5-RQT (Homo sapiens, UniProt Q14671 828-1176, C1007R;R1008Q;Q1011T). The procedure, abridged:
as §1

Another assay concerns the target PUM1 PUF domain R5-KLI (Homo sapiens, UniProt Q14671 828-1176, C1007K;R1008L;Q1011I). Summed up: as §1
The target in the next assay is PUM1 PUF domain R5-KSD (Homo sapiens, UniProt Q14671 828-1176, C1007K;R1008S;Q1011D). The procedure, abridged:
as §1

The target of a further assay is PUM1 PUF domain R3-LRE (Homo sapiens, UniProt Q14671 828-1176, C935L;Q939E). The procedure, abridged:
as §1

For a further assay, the target named is PUM1 PUF domain R5-TFY (Homo sapiens, UniProt Q14671 828-1176, C1007T;R1008F;Q1011Y). Summed up: as §1
In the next assay the target is T1, PUM1 PUF domain R6-IYE (Homo sapiens, UniProt Q14671 828-1176, N1043I;Q1047E).
T1 sequence: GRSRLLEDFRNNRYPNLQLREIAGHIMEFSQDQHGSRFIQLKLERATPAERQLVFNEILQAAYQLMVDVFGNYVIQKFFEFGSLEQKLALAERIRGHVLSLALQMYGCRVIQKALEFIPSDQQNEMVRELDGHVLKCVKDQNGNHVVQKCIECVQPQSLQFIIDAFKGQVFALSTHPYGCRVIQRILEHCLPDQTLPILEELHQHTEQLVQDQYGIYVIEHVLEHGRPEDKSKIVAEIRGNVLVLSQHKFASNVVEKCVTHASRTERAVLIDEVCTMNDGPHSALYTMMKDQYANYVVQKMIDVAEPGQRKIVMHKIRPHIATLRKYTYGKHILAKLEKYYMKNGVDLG
Summed up:
as §1

The next assay concerns the target T2, PUM1 PUF domain R6-LYL (Homo sapiens, UniProt Q14671 828-1176, N1043L;Q1047L).
T2 sequence: T1 sequence with I216L, E220L
Summed up:
as §1

A further assay addresses PUM1 PUF domain R4-SRN (Homo sapiens, UniProt Q14671 828-1176, N971S;H972R;Q975N). The procedure, abridged:
as §1

A further assay has as its target PUM1 PUF domain R3-DYS (Homo sapiens, UniProt Q14671 828-1176, C935D;R936Y;Q939S). Summed up:
as §1

A further assay addresses PUM1 PUF domain R5-PFG (Homo sapiens, UniProt Q14671 828-1176, C1007P;R1008F;Q1011G). Summed up:
as §1

The next assay addresses PUM1 PUF domain R1-KRA (Homo sapiens, UniProt Q14671 828-1176, S863K;Q867A). The procedure, abridged:
as §1

The next assay concerns the target T3, PUM1 PUF domain R6-EWK (Homo sapiens, UniProt Q14671 828-1176, N1043E;Y1044W;Q1047K).
T3 sequence: T1 sequence with I216E, Y217W, E220K
Summed up: as §1

The next assay deals with PUM1 PUF domain R7-GCD (Homo sapiens, UniProt Q14671 828-1176, S1079G;N1080C;E1083D). The procedure, abridged: as §1
Another assay addresses PUM1 PUF domain R4-IML (Homo sapiens, UniProt Q14671 828-1176, N971I;H972M;Q975L). Summed up:
as §1

In the next assay the target is PUM1 PUF domain R8-KHQ (Homo sapiens, UniProt Q14671 828-1176, N1122K;Y1123H). The procedure, abridged: as §1

Substitutions are numbered along the chain they refer to.

PUM1 PUF domain R5-RQT, sequence (Q14671 828-1176 C1007R/R1008Q/Q1011T): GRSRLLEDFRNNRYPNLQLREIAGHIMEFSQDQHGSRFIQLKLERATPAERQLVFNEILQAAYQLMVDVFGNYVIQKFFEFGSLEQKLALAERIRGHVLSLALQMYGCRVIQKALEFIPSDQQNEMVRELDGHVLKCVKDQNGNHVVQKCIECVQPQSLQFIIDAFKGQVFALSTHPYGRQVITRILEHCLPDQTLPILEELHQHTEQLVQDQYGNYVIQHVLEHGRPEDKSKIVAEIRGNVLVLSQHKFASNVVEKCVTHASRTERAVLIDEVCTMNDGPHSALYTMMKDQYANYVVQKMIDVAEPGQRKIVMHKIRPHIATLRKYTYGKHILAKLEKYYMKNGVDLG
PUM1 PUF domain R5-KSD, sequence (Q14671 828-1176 C1007K/R1008S/Q1011D): as the sequence (Q14671 828-1176 C1007R/R1008Q/Q1011T) above, with R180K, Q181S, T184D counted along it
PUM1 PUF domain R5-RGV, sequence (Q14671 828-1176 C1007R/R1008G/Q1011V): as the sequence (Q14671 828-1176 C1007R/R1008Q/Q1011T) above, with Q181G, T184V counted along it
PUM1 PUF domain R3-DYS, sequence (Q14671 828-1176 C935D/R936Y/Q939S): as the sequence (Q14671 828-1176 C1007R/R1008Q/Q1011T) above, with C108D, R109Y, Q112S, R180C, Q181R, T184Q counted along it
PUM1 PUF domain R5-KLI, sequence (Q14671 828-1176 C1007K/R1008L/Q1011I): as the sequence (Q14671 828-1176 C1007R/R1008Q/Q1011T) above, with R180K, Q181L, T184I counted along it
PUM1 PUF domain R4-IML, sequence (Q14671 828-1176 N971I/H972M/Q975L): as the sequence (Q14671 828-1176 C1007R/R1008Q/Q1011T) above, with N144I, H145M, Q148L, R180C, Q181R, T184Q counted along it
PUM1 PUF domain R8-KHQ, sequence (Q14671 828-1176 N1122K/Y1123H): as the sequence (Q14671 828-1176 C1007R/R1008Q/Q1011T) above, with R180C, Q181R, T184Q, N295K, Y296H counted along it
PUM1 PUF domain R5-PFG, sequence (Q14671 828-1176 C1007P/R1008F/Q1011G): as the sequence (Q14671 828-1176 C1007R/R1008Q/Q1011T) above, with R180P, Q181F, T184G counted along it

Regarding “GGCUAGAACUAGUGGAUCCCCCGGCGCCCGGCGGCUCGAGCCCGGGUAAGUGUCAAUAGUCUGCAUGCCGCCGGGCGCCAUGCCUGCAGGUCGACUCUAGAAAACAUG”, the binding signal with PUM1 PUF domain R5-DRR is 3.48 log2 enrichment (interaction score); in the assay with PUM1 PUF domain R5-RGV it was 2.55 log2 enrichment (interaction score); in the assay with PUM1 PUF domain R5-RQT, 4.99 log2 enrichment (interaction score); with PUM1 PUF domain R5-KLI, 2.75 log2 enrichment (interaction score); with PUM1 PUF domain R5-KSD it was 2.5 log2 enrichment (interaction score).
Consider “GGCUAGAACUAGUGGAUCCCCCGGCGCCCGGCGGCUCGAGCCCGGGUAAGUGUUAAUAGUCUGCAUGCCGCCGGGCGCCAUGCCUGCAGGUCGACUCUAGAAAACAUG”, for which the binding signal with PUM1 PUF domain R5-DRR was 2.64 log2 enrichment (interaction score); with PUM1 PUF domain R5-RGV, 0.34 log2 enrichment (interaction score); in the assay with PUM1 PUF domain R5-KSD, 1.41 log2 enrichment (interaction score).
Turning to “GGCUAGAACUAGUGGAUCCCCCGGCGCCCGGCGGCUCGAGCCCGGGUAAGUGUAAGUAGUCUGCAUGCCGCCGGGCGCCAUGCCUGCAGGUCGACUCUAGAAAACAUG”, the binding signal in the assay with PUM1 PUF domain R3-LRE is 3.1 log2 enrichment (interaction score).
Turning to “GGCUAGAACUAGUGGAUCCCCCGGCGCCCGGCGGCUCGAGCCCGGGUAAGUGUAAAUAGUCUGCAUGCCGCCGGGCGCCAUGCCUGCAGGUCGACUCUAGAAAACAUG”, the binding signal was 2.23 log2 enrichment (interaction score) in the assay with PUM1 PUF domain R5-TFY; 2.5 log2 enrichment (interaction score) with PUM1 PUF domain R6-IYE; 2.24 log2 enrichment (interaction score) with PUM1 PUF domain R6-LYL; 3.38 log2 enrichment (interaction score) with PUM1 PUF domain R4-SRN; 4.59 log2 enrichment (interaction score) in the assay with PUM1 PUF domain R3-DYS; 1.57 log2 enrichment (interaction score) with PUM1 PUF domain R5-RQT. Besides, the binding signal in the assay with PUM1 PUF domain R5-PFG is 6.32 log2 enrichment (interaction score).
As to “GGCUAGAACUAGUGGAUCCCCCGGCGCCCGGCGGCUCGAGCCCGGGUAAGUGAAAAUAGUCUGCAUGCCGCCGGGCGCCAUGCCUGCAGGUCGACUCUAGAAAACAUG”, the binding signal with PUM1 PUF domain R6-LYL is 3.54 log2 enrichment (interaction score).
In the case of “GGCUAGAACUAGUGGAUCCCCCGGCGCCCGGCGGCUCGAGCCCGGGUAAGUGUAAAUCGUCUGCAUGCCGCCGGGCGCCAUGCCUGCAGGUCGACUCUAGAAAACAUG”, the binding signal with PUM1 PUF domain R1-KRA is 5.03 log2 enrichment (interaction score).
With “GGCUAGAACUAGUGGAUCCCCCGGCGCCCGGCGGCUCGAGCCCGGGUAAGUGUAUAUAGUCUGCAUGCCGCCGGGCGCCAUGCCUGCAGGUCGACUCUAGAAAACAUG”, the binding signal in the assay with PUM1 PUF domain R4-SRN is 0.7 log2 enrichment (interaction score).
Turning to “GGCUAGAACUAGUGGAUCCCCCGGCGCCCGGCGGCUCGAGCCCGGGUAAGUGGAAAUAGUCUGCAUGCCGCCGGGCGCCAUGCCUGCAGGUCGACUCUAGAAAACAUG”, in the assay with PUM1 PUF domain R6-EWK, the binding signal is 2.84 log2 enrichment (interaction score).
With “GGCUAGAACUAGUGGAUCCCCCGGCGCCCGGCGGCUCGAGCCCGGGUAAGUUUAAAUAGUCUGCAUGCCGCCGGGCGCCAUGCCUGCAGGUCGACUCUAGAAAACAUG”, in the assay with PUM1 PUF domain R7-GCD, the binding signal is 3.51 log2 enrichment (interaction score).
On to “GGCUAGAACUAGUGGAUCCCCCGGCGCCCGGCGGCUCGAGCCCGGGUAAGUGUAGAUAGUCUGCAUGCCGCCGGGCGCCAUGCCUGCAGGUCGACUCUAGAAAACAUG”, for which the binding signal with PUM1 PUF domain R4-IML is 3.09 log2 enrichment (interaction score).
In the case of “GGCUAGAACUAGUGGAUCCCCCGGCGCCCGGCGGCUCGAGCCCGGGUAAGCGUAAAUAGUCUGCAUGCCGCCGGGCGCCAUGCCUGCAGGUCGACUCUAGAAAACAUG”, the binding signal with PUM1 PUF domain R8-KHQ is 4.7 log2 enrichment (interaction score).
